Measured values from the supplement of paper PMC10849652.
Of roughly 8,800 targets only a part is listed; those with a hit were picked by preference. About 0.5% of all pairs of compound and target were hits.

Legend:
Assay in all cases: log2 fold change, soluble protein after heating vs DMSO (PISA); higher = thermal stabilisation; K562 lysate, 10 uM; active = over 0.2 and 3.5 SD of the protein, either way, in both replicates (recomputed)
[1] = compound: C1=CC=C(C=C1)[C@H](COC2=CC3=C(C=C2)NC(=O)N3)NC(=O)C4=CC=CN(C4=O)CC5=CC(=C(C=C5)F)F
Outline: (§1)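 A 30 min treatment with 10 μM compound was applied to crude K562 extract at 1 mg/mL protein in PBS pH 7.4 with 1 mM MgCl2. Heating for 3 min spanned 48°C-58°C, after which aliquots were pooled, adjusted to 0.5% NP-40 at 4°C and spun at 21,000xg for 90 min. TMTpro 16plex LC-MS/MS of the supernatant, with channel sums equalised, gave values recorded as log-two fold change in thermal stability against solvent controls, from duplicates.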

[2] = compound: CC1=C(SC2=C1C(=N[C@H](C3=NN=C(N32)C)CC(=O)N)C4=CC=C(C=C4)Cl)C
Outline: as §1

[3] = compound: CC1=C2C(=CC=C1)N=C(N(C2=O)C3=CC=CC=C3C)CN4C=NC5=C(N=CN=C54)N
Outline: as §1

[4] = compound: Cc1sc2c(c1C)C(c1ccc(Cl)cc1)=N[C@@H](CC(=O)OC(C)(C)C)c1nnc(C)n1-2
Outline: as §1

[5] = compound: c1ccc([C@@H]2C[C@H]2NC2CCNCC2)cc1
Outline: as §1

Measured: log2 fold change

H4C1 (UniProt P62805)
inactive: [1] -0.063 | [2] 0.037 | [3] -0.031 | [5] 0.125
active: [4] 0.664

IGF2BP3 (UniProt O00425)
inactive: [1] -0.02 | [2] 0.005 | [3] 0.009 | [4] 0.035 | [5] -0.002

HSPA8 (UniProt E9PK54)
inactive: [1] 0.065 | [2] -0.031 | [3] -0.031 | [4] -0.046 | [5] -0.125

GPR108 (UniProt Q9NPR9)
inactive: [1] 0.059 | [2] -0.053 | [3] 0.005 | [4] -0.066 | [5] 0.014

HSD17B10 (UniProt Q99714)
inactive: [1] -0.006 | [2] 0.062 | [3] 0.03 | [4] 0.022 | [5] 0.003

HSP90AA4P (UniProt Q58FG1)
inactive: [1] 0.012 | [2] 0.1 | [3] -0.008 | [4] -0.101 | [5] -0.308

INTS8 (UniProt Q75QN2)
inactive: [1] 0.021 | [2] -0.085 | [3] -0.002 | [4] 0.023 | [5] 0.081

HMGB1 (UniProt P09429)
inactive: [1] 0.053 | [2] -0.048 | [3] 0.032 | [4] 0.056 | [5] 0.115

KDM6A (UniProt O15550)
inactive: [1] -0.024 | [2] -0.019 | [3] 0.049 | [4] -0.03 | [5] 0.008

HTT (UniProt P42858)
inactive: [1] 0.039 | [2] -0.088 | [3] 0.064 | [4] 0.066 | [5] -0.054

GSTM2 (UniProt P28161)
inactive: [1] -0.007 | [2] 0.03 | [3] -0.048 | [4] -0.037 | [5] 0.051

GSE1 (UniProt Q14687)
inactive: [1] -0.031 | [2] 0.005 | [3] -0.002 | [4] -0.015 | [5] 0.184

GPX4 (UniProt P36969)
inactive: [1] 0.018 | [2] -0.01 | [3] 0.036 | [4] -0.03 | [5] 0.048

HNRNPL (UniProt P14866)
UniProt P14866, sequence (P14866 whole entry, looked up): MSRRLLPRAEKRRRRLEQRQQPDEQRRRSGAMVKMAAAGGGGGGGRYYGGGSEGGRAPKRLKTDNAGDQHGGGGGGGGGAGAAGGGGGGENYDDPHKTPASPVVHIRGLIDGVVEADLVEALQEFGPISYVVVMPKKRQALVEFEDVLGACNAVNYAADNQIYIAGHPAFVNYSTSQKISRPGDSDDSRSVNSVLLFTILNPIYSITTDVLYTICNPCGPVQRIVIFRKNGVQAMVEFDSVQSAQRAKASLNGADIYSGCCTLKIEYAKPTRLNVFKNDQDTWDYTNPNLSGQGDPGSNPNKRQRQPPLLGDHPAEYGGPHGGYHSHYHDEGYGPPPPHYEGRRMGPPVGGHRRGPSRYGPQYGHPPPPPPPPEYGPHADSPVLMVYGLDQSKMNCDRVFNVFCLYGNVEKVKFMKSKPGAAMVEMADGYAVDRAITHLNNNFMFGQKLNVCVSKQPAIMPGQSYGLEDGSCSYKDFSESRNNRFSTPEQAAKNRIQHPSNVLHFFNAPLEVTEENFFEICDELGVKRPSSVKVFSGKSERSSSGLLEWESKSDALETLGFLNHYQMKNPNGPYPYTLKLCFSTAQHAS
inactive: [1] -0.01 | [2] -0.024 | [3] 0.04 | [4] 0.039 | [5] 0.071

IMPDH2 (UniProt H0Y4R1)
inactive: [1] -0.048 | [2] 0 | [3] -0.077 | [4] -0.018 | [5] -0.203

ITPKA (UniProt P23677)
inactive: [1] -0.022 | [2] 0.006 | [3] -0.017 | [4] -0.012 | [5] -0.013

KIAA0930 isoform 2 (UniProt Q6ICG6)
UniProt Q6ICG6, sequence (Q6ICG6 whole entry, looked up): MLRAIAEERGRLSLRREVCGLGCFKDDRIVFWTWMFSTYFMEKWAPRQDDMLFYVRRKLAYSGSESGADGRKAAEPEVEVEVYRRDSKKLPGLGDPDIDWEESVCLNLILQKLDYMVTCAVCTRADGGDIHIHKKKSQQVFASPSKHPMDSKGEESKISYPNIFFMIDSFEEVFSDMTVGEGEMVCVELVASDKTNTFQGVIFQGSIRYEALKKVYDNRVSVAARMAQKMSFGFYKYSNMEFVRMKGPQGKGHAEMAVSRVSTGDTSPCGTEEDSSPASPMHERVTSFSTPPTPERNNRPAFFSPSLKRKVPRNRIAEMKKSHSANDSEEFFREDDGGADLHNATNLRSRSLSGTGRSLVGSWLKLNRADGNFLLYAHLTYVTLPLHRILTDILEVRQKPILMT
inactive: [1] 0.3 | [2] -0.034 | [3] -0.051 | [4] 0.07 | [5] 0.031

GSTM4 (UniProt Q03013)
inactive: [1] -0.04 | [2] -0.053 | [3] 0.03 | [4] 0.09 | [5] -0.016

GUSB (UniProt P08236)
inactive: [1] 0.035 | [2] 0.022 | [3] 0.016 | [4] -0.051 | [5] -0.313

GMPS (UniProt P49915)
UniProt P49915, sequence (P49915 whole entry, looked up): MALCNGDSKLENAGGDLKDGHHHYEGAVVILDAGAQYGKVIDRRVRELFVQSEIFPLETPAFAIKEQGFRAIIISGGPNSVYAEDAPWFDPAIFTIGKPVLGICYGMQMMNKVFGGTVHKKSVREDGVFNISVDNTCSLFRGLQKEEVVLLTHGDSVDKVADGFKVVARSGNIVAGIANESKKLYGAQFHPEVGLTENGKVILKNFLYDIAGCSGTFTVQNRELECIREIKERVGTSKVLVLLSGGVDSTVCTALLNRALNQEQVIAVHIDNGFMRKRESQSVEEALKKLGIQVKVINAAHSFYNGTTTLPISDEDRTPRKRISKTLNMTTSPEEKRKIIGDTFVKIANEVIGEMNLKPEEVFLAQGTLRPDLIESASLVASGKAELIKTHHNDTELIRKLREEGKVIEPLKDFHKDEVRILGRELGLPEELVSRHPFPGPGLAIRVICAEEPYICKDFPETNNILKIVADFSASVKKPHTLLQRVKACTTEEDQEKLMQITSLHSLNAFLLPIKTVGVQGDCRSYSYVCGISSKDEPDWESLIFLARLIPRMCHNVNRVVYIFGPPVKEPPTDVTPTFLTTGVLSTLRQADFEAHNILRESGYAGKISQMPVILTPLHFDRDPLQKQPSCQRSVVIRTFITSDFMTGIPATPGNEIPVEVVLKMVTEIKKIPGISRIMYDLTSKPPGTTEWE
inactive: [1] -0.014 | [2] -0.001 | [3] 0.02 | [4] 0.019 | [5] 0.088

GTPBP2 (UniProt Q9BX10)
UniProt Q9BX10, sequence (Q9BX10 whole entry, looked up): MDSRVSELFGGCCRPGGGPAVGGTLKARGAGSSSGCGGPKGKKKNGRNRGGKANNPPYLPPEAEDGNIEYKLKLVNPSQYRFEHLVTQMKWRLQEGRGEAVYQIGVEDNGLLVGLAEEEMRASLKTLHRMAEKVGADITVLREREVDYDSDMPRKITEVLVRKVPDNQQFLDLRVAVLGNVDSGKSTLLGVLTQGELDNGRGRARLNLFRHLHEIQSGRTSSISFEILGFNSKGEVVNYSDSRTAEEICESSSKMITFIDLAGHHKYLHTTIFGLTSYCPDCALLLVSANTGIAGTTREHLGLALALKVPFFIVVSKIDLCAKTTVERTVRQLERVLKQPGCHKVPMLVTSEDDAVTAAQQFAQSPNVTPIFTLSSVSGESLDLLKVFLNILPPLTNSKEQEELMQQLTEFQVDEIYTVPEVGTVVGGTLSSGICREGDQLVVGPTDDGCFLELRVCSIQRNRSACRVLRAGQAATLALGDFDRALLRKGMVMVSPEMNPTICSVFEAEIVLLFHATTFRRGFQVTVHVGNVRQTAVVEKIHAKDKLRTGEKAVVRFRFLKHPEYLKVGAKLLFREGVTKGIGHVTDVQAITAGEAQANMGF
inactive: [1] 0.019 | [2] 0.021 | [3] 0.025 | [4] 0.049 | [5] 0.034

HK1 isoform 2 (UniProt P19367)
UniProt P19367, sequence (P19367 whole entry, looked up): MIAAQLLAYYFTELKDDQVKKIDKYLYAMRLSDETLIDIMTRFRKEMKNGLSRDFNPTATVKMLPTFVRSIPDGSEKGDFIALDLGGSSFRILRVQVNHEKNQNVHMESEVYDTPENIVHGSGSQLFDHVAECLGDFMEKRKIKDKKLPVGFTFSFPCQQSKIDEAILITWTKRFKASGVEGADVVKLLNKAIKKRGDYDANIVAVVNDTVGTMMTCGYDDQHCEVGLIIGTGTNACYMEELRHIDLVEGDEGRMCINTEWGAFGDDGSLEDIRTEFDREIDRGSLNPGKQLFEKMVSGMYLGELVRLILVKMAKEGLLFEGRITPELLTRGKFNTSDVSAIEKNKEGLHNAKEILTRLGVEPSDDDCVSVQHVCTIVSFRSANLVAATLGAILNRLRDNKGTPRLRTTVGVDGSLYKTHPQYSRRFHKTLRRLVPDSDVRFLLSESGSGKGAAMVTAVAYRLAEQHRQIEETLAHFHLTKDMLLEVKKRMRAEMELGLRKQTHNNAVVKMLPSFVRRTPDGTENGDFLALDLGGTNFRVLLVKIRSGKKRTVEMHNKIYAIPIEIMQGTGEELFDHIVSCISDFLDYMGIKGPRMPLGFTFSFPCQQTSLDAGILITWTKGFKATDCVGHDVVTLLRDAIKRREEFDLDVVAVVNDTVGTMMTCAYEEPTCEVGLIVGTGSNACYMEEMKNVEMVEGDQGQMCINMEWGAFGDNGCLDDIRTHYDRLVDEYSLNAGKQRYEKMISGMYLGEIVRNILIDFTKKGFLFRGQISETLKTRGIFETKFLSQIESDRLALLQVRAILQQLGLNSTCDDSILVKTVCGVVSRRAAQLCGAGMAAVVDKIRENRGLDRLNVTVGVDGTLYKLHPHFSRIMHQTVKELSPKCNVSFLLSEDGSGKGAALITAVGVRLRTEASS
inactive: [1] -0.017 | [2] 0.017 | [3] -0.002 | [4] 0.016 | [5] 0.016

HSPA14 (UniProt Q0VDF9)
inactive: [1] 0 | [2] 0.011 | [3] -0.004 | [4] 0.025 | [5] 0.017

GLYR1 (UniProt Q49A26)
inactive: [1] -0.179 | [2] 0.066 | [3] -0.128 | [4] 0.142 | [5] 0.043

HECTD4 (UniProt J3KPF0)
inactive: [1] -0.013 | [2] 0.023 | [3] 0.068 | [4] -0.03 | [5] 0.043

ISCA1 isoform 2 (UniProt Q9BUE6)
UniProt Q9BUE6, sequence (Q9BUE6 whole entry, looked up): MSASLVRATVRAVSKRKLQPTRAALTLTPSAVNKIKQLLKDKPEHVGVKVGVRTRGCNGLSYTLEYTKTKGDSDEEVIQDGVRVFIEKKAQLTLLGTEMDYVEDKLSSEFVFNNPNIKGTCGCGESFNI
inactive: [1] 0.005 | [2] -0.03 | [3] 0.016 | [4] -0.021 | [5] 0.099

KCTD20 (UniProt Q7Z5Y7)
inactive: [1] -0.031 | [2] -0.011 | [3] 0.097 | [4] -0.009 | [5] 0.078

HNRNPDL (UniProt O14979)
inactive: [1] 0.033 | [2] 0.002 | [3] 0 | [4] 0.048 | [5] -0.071

IGF2BP2 (UniProt Q9Y6M1)
inactive: [1] -0.041 | [2] -0.004 | [3] 0.012 | [4] 0.022 | [5] 0.008

HSPA8 (UniProt P11142)
inactive: [1] 0.002 | [2] -0.014 | [3] -0.004 | [4] -0.004 | [5] 0.006

GSK3B isoform 2 (UniProt P49841)
inactive: [1] 0.036 | [2] -0.003 | [3] -0.042 | [4] 0.029 | [5] -0.074

ILRUN (UniProt Q9H6K1)
inactive: [1] 0.078 | [2] -0.021 | [3] 0.03 | [4] 0.009 | [5] 0.028

GSTCD (UniProt Q8NEC7)
inactive: [1] -0.048 | [2] -0.048 | [3] -0.076 | [4] -0.055 | [5] 0.007

HMGCS1 (UniProt Q01581)
inactive: [1] 0.043 | [2] -0.022 | [3] 0.02 | [4] 0.003 | [5] -0.009

IRAK4 (UniProt Q9NWZ3)
inactive: [1] -0.02 | [2] -0.014 | [3] 0.022 | [4] -0.08 | [5] -0.024

HDAC2 (UniProt Q92769)
inactive: [1] 0.004 | [2] 0.002 | [3] -0.017 | [4] 0.02 | [5] -0.004

KDM5B isoform 2 (UniProt Q9UGL1)
inactive: [1] -0.07 | [2] 0.117 | [3] 0.018 | [4] 0.07 | [5] -0.229

IRF2BP1 (UniProt Q8IU81)
inactive: [1] -0.048 | [2] -0.013 | [3] -0.043 | [4] 0.017 | [5] -0.045

IL18R1 (UniProt Q13478)
inactive: [2] -0.103 | [3] 0.119 | [4] -0.094 | [5] 0.052
active: [1] -0.612

INPPL1 (UniProt O15357)
inactive: [1] 0.014 | [2] 0.029 | [3] -0.021 | [4] 0.012 | [5] 0.021

IMPACT (UniProt Q9P2X3)
inactive: [1] 0.093 | [2] -0.07 | [3] -0.18 | [4] -0.067 | [5] -0.13

GOLGA6B (UniProt A6NDN3)
inactive: [1] -0.041 | [2] 0.006 | [3] 0.009 | [4] -0.123 | [5] 0.012

HNRNPM (UniProt P52272)
UniProt P52272, sequence (P52272 whole entry, looked up): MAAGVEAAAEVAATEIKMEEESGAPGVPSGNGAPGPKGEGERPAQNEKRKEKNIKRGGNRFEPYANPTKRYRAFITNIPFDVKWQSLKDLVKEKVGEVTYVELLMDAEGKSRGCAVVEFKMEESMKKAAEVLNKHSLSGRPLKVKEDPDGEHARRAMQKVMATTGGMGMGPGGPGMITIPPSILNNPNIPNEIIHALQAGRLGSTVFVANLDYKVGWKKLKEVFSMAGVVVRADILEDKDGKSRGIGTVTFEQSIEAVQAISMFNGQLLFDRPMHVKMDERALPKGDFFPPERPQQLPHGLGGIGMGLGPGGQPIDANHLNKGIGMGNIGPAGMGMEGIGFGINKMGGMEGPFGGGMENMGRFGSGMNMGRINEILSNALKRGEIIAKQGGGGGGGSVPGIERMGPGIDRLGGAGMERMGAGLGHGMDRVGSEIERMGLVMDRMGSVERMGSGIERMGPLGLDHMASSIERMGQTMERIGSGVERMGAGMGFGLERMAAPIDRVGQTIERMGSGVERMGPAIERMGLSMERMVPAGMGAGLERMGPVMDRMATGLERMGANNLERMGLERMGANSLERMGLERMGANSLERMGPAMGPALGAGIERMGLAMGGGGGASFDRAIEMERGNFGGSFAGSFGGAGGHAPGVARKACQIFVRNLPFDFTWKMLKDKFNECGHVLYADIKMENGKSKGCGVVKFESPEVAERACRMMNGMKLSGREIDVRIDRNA
inactive: [1] -0.099 | [2] 0.034 | [3] 0.041 | [4] -0.025 | [5] 0.014

IRAK1 (UniProt P51617)
inactive: [1] -0.146 | [2] -0.028 | [3] -0.001 | [4] 0.004 | [5] 0.026

KEAP1 (UniProt Q14145)
inactive: [1] 0.029 | [2] 0.016 | [3] 0.014 | [4] -0.018 | [5] -0.02

GLUL (UniProt P15104)
UniProt P15104, sequence (P15104 whole entry, looked up): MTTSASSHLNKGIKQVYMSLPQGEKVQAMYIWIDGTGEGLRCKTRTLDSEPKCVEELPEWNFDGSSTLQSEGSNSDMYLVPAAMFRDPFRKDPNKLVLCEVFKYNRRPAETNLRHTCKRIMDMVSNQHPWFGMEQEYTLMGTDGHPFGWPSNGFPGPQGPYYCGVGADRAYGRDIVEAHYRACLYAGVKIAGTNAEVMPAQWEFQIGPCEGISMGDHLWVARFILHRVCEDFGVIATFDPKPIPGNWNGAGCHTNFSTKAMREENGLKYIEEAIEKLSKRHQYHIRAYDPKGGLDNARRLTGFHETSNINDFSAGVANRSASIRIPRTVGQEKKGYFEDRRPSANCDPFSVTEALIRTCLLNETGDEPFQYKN
inactive: [1] -0.011 | [2] -0.063 | [3] -0.085 | [4] 0.031 | [5] 0.053

HECTD3 (UniProt Q5T447)
inactive: [1] -0.06 | [2] 0.038 | [3] 0.046 | [4] 0.034 | [5] 0.06

IARS (UniProt P41252)
inactive: [1] -0.027 | [2] 0.026 | [3] 0.025 | [4] 0.066 | [5] 0.047

HMGN5 (UniProt P82970)
inactive: [1] 0.033 | [2] 0.05 | [3] -0.008 | [4] -0.026 | [5] 0.083

HLCS (UniProt P50747)
inactive: [1] -0.027 | [2] 0.027 | [3] 0.011 | [4] -0.006 | [5] 0.038

HMGB2 (UniProt P26583)
inactive: [1] 0.022 | [2] -0.069 | [3] -0.03 | [4] 0.036 | [5] 0.161

GRK6 isoform 2 (UniProt P43250)
UniProt P43250, sequence (P43250 whole entry, looked up): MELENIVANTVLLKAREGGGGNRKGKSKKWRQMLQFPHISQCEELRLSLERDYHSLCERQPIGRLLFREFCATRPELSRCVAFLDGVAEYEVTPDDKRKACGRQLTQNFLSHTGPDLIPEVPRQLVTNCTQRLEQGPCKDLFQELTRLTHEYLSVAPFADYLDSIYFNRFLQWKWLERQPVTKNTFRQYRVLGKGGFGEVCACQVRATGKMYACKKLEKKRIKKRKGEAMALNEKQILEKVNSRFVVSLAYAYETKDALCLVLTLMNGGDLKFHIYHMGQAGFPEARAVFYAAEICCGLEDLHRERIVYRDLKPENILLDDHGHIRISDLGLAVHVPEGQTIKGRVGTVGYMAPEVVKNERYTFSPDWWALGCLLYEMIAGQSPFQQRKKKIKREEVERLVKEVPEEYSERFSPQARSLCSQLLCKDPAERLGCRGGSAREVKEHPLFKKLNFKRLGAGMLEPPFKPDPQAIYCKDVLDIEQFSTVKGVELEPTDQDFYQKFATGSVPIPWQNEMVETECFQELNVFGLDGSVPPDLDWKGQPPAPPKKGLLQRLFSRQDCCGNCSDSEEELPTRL
inactive: [1] 0.086 | [2] -0.034 | [3] -0.135 | [4] 0.084 | [5] -0.018

ISOC2 (UniProt Q96AB3)
inactive: [1] -0.014 | [2] 0.035 | [3] 0.085 | [4] 0.03 | [5] -0.031
